Rows were chosen to be rich in hits. Some 7.8% of all compounds tested hit in one or more screens of this group.
NOMO-1 viab: NOMO-1 AML cell viability reduction, primary screen, STK33 inhibitor project, CellTiter-Glo luminescence; 7.5% of 37,000 active; NOMO-1 AML viability, 72 h; inhibition, % (no concentration beside the values); AID 2330, 2010; in the data active = inhibition above about 80%; inconclusive = no clear call, values can overlap the other calls
PD-1 reverse act: activators reversing PD-1 mediated T-cell inhibition, primary screen, luminescence, primary human CD4 T cells, PD-L1 beads; CellTiter-Glo 96 h; activation, % (no concentration beside the values); 29,000 tested, under 10 active; call rule not given here;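 also: 0% = median vehicle wells and 100% = positive control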
MITF inh: inhibitors of MITF, primary screen, MITF inhibitor project, cell-based, luminescence; inhibition, % (test concentration not listed); TRPM1 promoter luciferase, 24 h; AID 2240, 2010; 0.28% of 37,000 active; in the data active = inhibition above about 85%; inconclusive = no clear call, values can overlap the other calls; inactive = below about 68%;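 also: human melanocyte line stably carrying TRPM1 promoter luciferase reporter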
Hedgehog inh: Hedgehog pathway signaling inhibitors, primary screen, luminescence, Shh-LIGHT2 cells, Gli-luciferase; Shh-LIGHT2 Gli-luciferase reporter, 30 h; inhibition, % (no concentration beside the values); 2.1% of 22,000 active;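 active = mean inhibition across valid replicates above about 65%, limit read from the data; inconclusive = mean under the limit, yet half or more replicates past it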;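 also: pathway switched on by Shh-conditioned medium diluted 1 in 25 in low serum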
* hit, by the source's call; ? = inconclusive; . = not tested or not shown.

SMILES	NOMO-1 viab	PD-1 reverse act	MITF inh	Hedgehog inh
C=C1C(=O)O[C@H]2[C@H]1[C@@H](OC(=O)/C(C)=C\C)C[C@]1(C)O[C@@H]1[C@H]1O[C@H]1C(=C)[C@H]2O	120.9*	-24.8	35.3	30.6
C[C@H](CO)N1C[C@H](C)[C@H](CN(C)CC2CCCCC2)Oc2c(NC(=O)c3ccc(-c4nccs4)cc3)cccc2C1=O	25.8	0.9	-10.5	6.8
Cc1ccc(C2C(C#N)=C(N)OC(C3CC3)=C2C#N)cc1 (configuration not stated)	34.1	-2.5	2.2	7.1
Cc1cccc(C2Sc3ccccc3N=C3c4ccccc4C(=O)C32)c1 (configuration not stated)	103.7*	0.1	63.9	-13.9
CC(C)C(=O)Nc1cccc(-c2nc3ccccc3c(=O)o2)c1	28.2	-1.1	6.9	-17.5
C[C@@H]1O[C@@H](O[C@H]2[C@H](O)[C@@H](O[C@@H]3O[C@H](CO)[C@@H](O)[C@H](O[C@@H]4O[C@H](CO)[C@@H](O)[C@H](O)[C@H]4O)[C@H]3O)[C@H](O[C@H]3CC[C@@]4(C)C(=CC[C@@H]5C4CC[C@@]4(C)C5C[C@@H]5O[C@]6(CC[C@@](C)(CO[C@@H]7O[C@H](CO)[C@@H](O)[C@H](O)[C@H]7O)O6)[C@@H](C)[C@@H]54)C3)O[C@@H]2CO)[C@H](O)[C@H](O)[C@H]1O (some centres not stated)	120.3*	-9.4	6.0	69.6*
C[C@H](CO)N1C[C@H](C)[C@@H](CN(C)C(=O)Nc2ccc(F)cc2)Oc2ccc(NC(=O)Nc3ccc(C(F)(F)F)cc3)cc2C1=O	28.9	-2.9	5.5	0.2
C[C@H]1CN([C@@H](C)CO)C(=O)c2cc(NC(=O)Nc3ccccc3)ccc2O[C@H]1CN(C)Cc1ccncc1	97.7*	0.5	-18.6	30.3
COc1ccc(NC(=O)c2ccc3c(=O)n(Cc4ccco4)c(=S)[nH]c3c2)cc1OC	16.3	0.0	5.1	77.2*
CCN(CC)S(=O)(=O)c1cc(C(=O)Nc2ccccc2C)ccc1C	29.9	-0.9	-30.4	.
COc1ccc(NC(=O)Nc2ccc3c(c2)CC(=O)N([C@@H](C)CO)C[C@H](C)[C@@H](CN(C)S(=O)(=O)c2ccc(C)cc2)O3)cc1	23.8	-1.7	-1.3	.
CN1CCc2c(-c3cccs3)nc(OCc3ccccc3Br)c(C#N)c2C1	97.4*	-11.7	19.4	64.7*
C[C@@H]1CN([C@H](C)CO)C(=O)c2cccc(NC(=O)NC3CCCCC3)c2O[C@H]1CN(C)Cc1ccccc1	114.6*	-6.0	54.4	21.0
N#CC(C#N)=C(Nc1ccc(Br)cc1)SCc1ccc(F)cc1	111.8*	-9.9	73.3	108.8*
COc1cc(-c2nnc(SCC(=O)c3ccco3)n2C)cc(OC)c1OC	3.7	-1.3	2.8	17.6
Cc1ccc(S(=O)(=O)Nc2ccc3c(c2)CC(=O)N([C@@H](C)CO)C[C@@H](C)[C@@H](CN(C)Cc2ccc(-c4ccccc4)cc2)O3)cc1	123.8*	-3.1	48.9	26.1
C[C@@H]1CN([C@H](C)CO)C(=O)Cc2cc(NS(=O)(=O)c3ccc(F)cc3)ccc2O[C@H]1CN(C)Cc1ccc(Oc2ccccc2)cc1	126.5*	-8.8	17.9	49.8
C[C@H](CO)N1C[C@H](C)[C@@H](CN(C)CC2CCCCC2)Oc2c(NC(=O)Nc3ccc(C(F)(F)F)cc3)cccc2C1=O	120.6*	-5.4	27.1	-72.9
COc1ccc(S(=O)(=O)Nc2ccc3c(c2)CC(=O)N([C@H](C)CO)C[C@@H](C)[C@H](CN(C)Cc2ccc(C(F)(F)F)cc2)O3)cc1	?	-1.7	-22.7	-0.9
N#Cc1c(-c2ccccc2)cc2c(c1N)c(=O)oc1ccccc12	20.0	-1.5	1.8	-20.4
Cc1coc(C)c1C(=O)CC1(O)C(=O)N(Cc2cccc3ccccc23)c2ccccc21 (configuration not stated)	40.0	1.0	26.7	.
COc1ccc(S(=O)(=O)Nc2ccc3c(c2)CC(=O)N([C@@H](C)CO)C[C@@H](C)[C@@H](CN(C)Cc2ccc(C(F)(F)F)cc2)O3)cc1	94.8*	0.3	37.1	-5.6
COc1ccc(C(NC(=O)c2ccccc2)c2ccc3cccnc3c2O)c(OC)c1 (configuration not stated)	109.0*	-9.3	?	.
C[C@@H]1CN([C@@H](C)CO)C(=O)c2cc(NS(=O)(=O)c3cccs3)ccc2O[C@H]1CN(C)Cc1ccc(C(=O)Nc2ccccc2N)cc1	28.8	-0.5	-12.2	.
O=C(COC(=O)c1ccc(N2C(=O)c3ccccc3C2=O)cc1)c1ccccc1	19.4	0.0	-2.2	-4.1
SMILES	NOMO-1 viab	PD-1 reverse act	MITF inh	Hedgehog inh
CNC(=S)Nc1cc(Cl)cc(Cl)c1	16.3	0.3	18.3	15.3
O=C(NCCCN1CCCC1=O)c1cc(-c2ccncc2)nc2ccc(Br)cc12	15.5	.	-14.2	.
C[C@H](CO)N1C[C@H](C)[C@H](CN(C)Cc2ccc(C(F)(F)F)cc2)Oc2ccc(NC(=O)Nc3ccccc3)cc2CC1=O	86.3*	.	2.6	.
C[C@H](CO)N1C[C@H](C)[C@@H](CN(C)Cc2ccc(-c3ccccc3)cc2)Oc2ccc(NC(=O)Nc3ccc(F)cc3)cc2C1=O	67.7	-0.6	10.5	.
C[C@@H]1CN([C@@H](C)CO)C(=O)c2cccc(NC(=O)CCCCCC(=O)Nc3ccccc3N)c2O[C@@H]1CN(C)C(=O)Nc1ccc(C(F)(F)F)cc1	118.3*	-1.0	0.4	.
CCN1CCN(c2ccc(NC(=O)/C=C/c3ccccc3)cc2)CC1	58.8	0.8	-17.1	-11.8
CC(=O)n1c(-c2ccc(C)cc2)cc(-c2ccc(C)cc2)c(C#N)c1=O	17.2	1.0	5.5	11.6
Cc1noc(C)c1S(=O)(=O)N(C)C[C@H]1Oc2ccc(NC(=O)Nc3ccccc3)cc2CC(=O)N([C@@H](C)CO)C[C@@H]1C	29.2	-0.9	-6.6	-8.9
C[C@H]1CN([C@@H](C)CO)C(=O)c2cccc(NC(=O)c3ccc(-c4nccs4)cc3)c2O[C@@H]1CN(C)Cc1ccc(C(=O)Nc2ccccc2N)cc1	124.5*	-2.1	39.7	.
Cc1cccc(C)c1Nc1nc2c(C)cc(C)c(C)c2s1	45.0	-1.4	16.4	-37.1
Cc1ccc(S(=O)(=O)Nc2ccc3c(c2)CC(=O)N([C@H](C)CO)C[C@@H](C)[C@H](CN(C)Cc2ccc(-c4ccccc4)cc2)O3)cc1	95.2*	-5.1	-9.7	-31.6
C[C@@H]1CN([C@H](C)CO)C(=O)c2cccc(NC(=O)Nc3ccc(C(F)(F)F)cc3)c2O[C@@H]1CN(C)CC1CC1	20.2	0.9	3.0	11.4
Clc1ccccc1N=C/C=C1\NN=NC1c1ccc(Br)cc1 (configuration not stated)	46.9	0.7	-27.0	-23.7
COc1cc(C2NC(=S)NC(c3ccccc3)=C2C(=O)c2ccccc2)cc(I)c1OCCO (configuration not stated)	25.9	-3.9	-22.1	.
O=C(CC(=O)Nc1ccccc1OC(F)(F)F)Nc1ccccc1OC(F)(F)F	19.3	-4.7	-6.1	-7.3
Cc1csc2sc(-c3ccnc(SCC(=O)NCc4ccccc4)n3)c(C)c12	112.9*	-1.6	-4.5	.
C[C@@H]1CCCCO[C@H](CN(C)Cc2ccc(C(=O)Nc3ccccc3N)cc2)[C@@H](C)CN([C@H](C)CO)C(=O)c2cc(NS(=O)(=O)c3cccs3)ccc2O1	127.2*	-2.2	15.6	.
C[C@@H]1CN([C@H](C)CO)C(=O)c2cc(NC(=O)Nc3cccc4ccccc34)ccc2O[C@@H]1CN(C)C(=O)Nc1ccc(C(F)(F)F)cc1	21.9	.	-0.2	-17.1
C[C@@H]1CN([C@@H](C)CO)C(=O)c2cccc(NS(=O)(=O)c3ccccc3)c2O[C@@H]1CN(C)Cc1ccc(C(=O)Nc2ccccc2N)cc1	129.1*	-0.2	21.6	.
